The source of these data is PubChem BioAssay AID2685 (National Center for Advancing Translational Sciences (NCATS), 2010).

SMILES strings stand for the structures. The whole screen tested about 320,000 compounds, of which about 2,100 (0.66%) were called active. Another 53% or so got no clear call; they are omitted. Calls come from the whole dose curve; as a rule, active = well fitted inhibition curve with a large enough effect in the signal ratio, with a control signal flat (not every such curve was filed as active); inconclusive = small, poorly fitted or top-dose-only effect, or effect the other way, or a change in a side signal; inactive = flat fitted curve, though single readings scatter; the % refers to the signal ratio. Shown is part of a subset that was picked to be rich in actives.
Potency is the fitted concentration of half-maximal effect.

The experiment in a line: qHTS Assay for Lipid Storage Modulators in Drosophila S3 Cells.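 For cell number change: cells counted by Cell Tracker Red CMTPX staining in the red channel.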 For lipid storage change, negative = inhibition: % is set by controls: 0 for no effect and ±100 for the full control effect. The following applies: BODIPY lipid droplet fluorescence, 18-24 h, cells fed with added oleic acid; cell number change: measured here: cell count max response; series mostly up to 46.1 µM; lipid storage change, negative = inhibition: at the top concentration. In short, it runs like this:
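Drosophila S3 cells loaded with oleic acid (400 uM, as added) and compounds at several concentrations; lipid droplets imaged by 488-nm laser-scanning cytometry, 500–530 nm intensity and object ratio to cell channel. Percent activity normalized to 20 uM Triacsin C.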
For `Cc1nnc(SCc2ccc(F)cc2)s1`, the Potency was 2.06 µM (active) and the cell number change was -1.22%.
Take `CCC(c1nnnn1Cc1ccco1)N1CCN(C(=O)c2ccco2)CC1` (centres undefined): the “lipid storage change, negative = inhibition” value is 3.59% (inactive) and the cell number change came to 0.561%.
Take `Cc1cccc(NC(=O)Nc2ccccc2)n1`: the “lipid storage change, negative = inhibition” value was -0.183% (inactive) and the cell number change is -19.9%.
Turning to `COC(=O)c1ccc(Cl)c(NC(=O)CN2CCOCC2)c1`, the “lipid storage change, negative = inhibition” value was -3.77% (inactive) and the cell number change was determined as -12.2%.
As for `Cc1ccc(C(C)C)c(OCCN2CCc3ccccc3C2)c1`, the molecule was called inactive and the cell number change was -16.4%.
As to `CC(C)(C)NC(=O)NC(=O)COC(=O)Cn1c(C(F)(F)F)nc2ccccc21`, the Potency is 5.17 µM (active) and the cell number change was -8.07%.
For the molecule `CC(C)C(c1nnnn1C1CCCC1)N(C)C1CCCCC1` (centres undefined), the Potency is 5.17 µM (active) and the cell number change was -2.08%.
As for `N/C(=N\OC(=O)c1cc([N+](=O)[O-])ccc1Cl)c1cccnc1`, the “lipid storage change, negative = inhibition” value is -20.1% (inactive) and the cell number change was -8.86%.
Regarding `Cc1ccc(CSc2nnc([C@@H]3CCCN3C(=O)OC(C)(C)C)o2)cc1`, the molecule was classed as inactive and the cell number change was 17.7%.
For the molecule `O=C(NC(Cc1c[nH]c2ccccc12)C(=O)O)c1ccc(F)cc1` (centres undefined), the “lipid storage change, negative = inhibition” value was -8.21% (inactive) and the cell number change is -8.38%.
On to `CN1CCN(S(=O)(=O)c2ccc(NC(=O)c3ccc(Br)s3)cc2)CC1`, for which the “lipid storage change, negative = inhibition” value was 18.6% (inactive) and the cell number change came to -9.91%.
Consider `Cc1cc(/C=N/Nc2nc(N3CCOCC3)nc(N3CCOCC3)n2)c(C)n1-c1ccccc1`, for which the “lipid storage change, negative = inhibition” value was 0.381% (inactive) and the cell number change was 2.32%.
Consider `Cc1cc2oc(=O)sc2cc1NS(=O)(=O)c1ccccc1`, for which the Potency was 7.31 µM (active) and the cell number change was 5.22%.
As to `CCOC(=O)C(C)(C)N(Cc1ccc(Cl)cc1)S(=O)(=O)c1ccc(Cl)c([N+](=O)[O-])c1`, the result was inactive and the cell number change is 5.39%.
In the case of `CCOC(=O)COc1ccc(Br)cc1/C=C\c1[nH]c(=O)[nH]c(=O)c1[N+](=O)[O-]`, the Potency is 20.6 µM (active) and the cell number change is -21.8%.
Take `CCC(=O)NC1(Cc2ccc(O)cc2)CCCCC1`: the “lipid storage change, negative = inhibition” value was -26.5% (inactive) and the cell number change stood at -37.5%.
Take `Cc1cc(C)c2nc(N3CCCC(C(=O)NCCN4CCOCC4)C3)sc2c1` (centres undefined): the “lipid storage change, negative = inhibition” value is 8.41% (inactive) and the cell number change amounted to -0.96%.
On to `O=C(N/N=C/c1cccc(F)c1)c1csc2c1CCCC2`, for which the molecule was classed as inactive and the cell number change was 1.41%.
For the molecule `CC(=O)Nc1cccc(Oc2ncnc3scc(-c4ccccc4)c23)c1`, the molecule was called inactive and the cell number change was 1.71%.
Regarding `COc1cc([N+](=O)[O-])ccc1N/C=C/C(=O)c1cccs1`, the Potency was 11.6 µM (active) and the cell number change turned out to be -11.2%.
For the molecule `COCCn1c(=O)[nH]c(=O)c2c(C(F)(F)F)cc(-c3cccs3)nc21`, the “lipid storage change, negative = inhibition” value is 7.94% (inactive) and the cell number change turned out to be 6.31%.
As for `COc1ccc(N(CC(=O)NCc2ccccc2OC)S(=O)(=O)c2ccccc2)cc1`, the Potency is 8.2 µM (active) and the cell number change was 10.9%.
Regarding `CCCCCC(=O)Nc1cc(S(=O)(=O)N2CCCCC2)ccc1N1CCOCC1`, the “lipid storage change, negative = inhibition” value was -20.9% (inactive) and the cell number change was -1.56%.
Turning to `Cc1c(C(=O)N2CCN(S(=O)(=O)c3cc(F)ccc3F)CC2)oc2ccccc12`, the “lipid storage change, negative = inhibition” value is 16.3% (inactive) and the cell number change is -12.2%.
As to `CC1(C)CC(=O)C(CC(=O)NC(=O)NCc2ccccc2)=C(O)C1`, the “lipid storage change, negative = inhibition” value was 0.0826% (inactive) and the cell number change is 9.3%.
Take `CCOCCCNC(=S)N(Cc1ccccc1)Cc1nc2ccccc2c(=O)[nH]1`: the Potency was 0.92 µM (active) and the cell number change was 5.59%.
In the case of `CCCS(=O)(=O)c1nc(S(=O)(=O)c2ccc(C)cc2)c(N2CC(C)OC(C)C2)s1` (centres undefined), the Potency is 18.4 µM (active) and the cell number change was -24.5%.
For the molecule `COC(=O)c1ccc2c(=O)n(CCCCCC(=O)NC(C)C)c(=O)[nH]c2c1`, the molecule was called inactive.
For `Cc1c(OCC(=O)NCC2CCC(C(=O)O)CC2)ccc2c(-c3ccccc3)cc(=O)oc12` (centres undefined), the “lipid storage change, negative = inhibition” value was 6.37% (inactive) and the cell number change is 0.647%.
Take `CC(C)OCCCNC(=O)CCC(=O)NNc1nc2ccccc2c2nc(-c3ccccc3)nn12`: the Potency was 11.6 µM (active) and the cell number change was -5.84%.
With `CCN(C(=O)CSc1nnc(Cc2ccccc2F)n1N)C1CCS(=O)(=O)C1` (centres undefined), the Potency was 8.2 µM (active) and the cell number change worked out at -2.07%.
`Cc1cc(NC2CCCC2)n2nc(C)c(-c3ccccc3)c2n1`: the “lipid storage change, negative = inhibition” value was -0.485% (inactive) and the cell number change is -2.08%.
For the molecule `CCN1CCc2c(sc(NC(=S)NC(=O)c3ccc(Cl)cc3)c2C(N)=O)C1`, the “lipid storage change, negative = inhibition” value was -5.13% (inactive) and the cell number change was 6.82%.
Regarding `COCCN1C(=O)C(O)=C(C(=O)c2ccco2)C1c1cccc(Oc2ccccc2)c1` (centres undefined), the “lipid storage change, negative = inhibition” value was 3.16% (inactive) and the cell number change is 11.9%.
As to `CCC(C)N1C(=O)S/C(=C/c2ccc(N3CCOCC3)cc2C)C1=O` (centres undefined), the “lipid storage change, negative = inhibition” value was 11.5% (inactive) and the cell number change is 12.1%.
With `O=C(CCCCCn1c(=S)[nH]c2ccc(N3CCOCC3)cc2c1=O)NCCc1ccccc1`, the “lipid storage change, negative = inhibition” value is -1.13% (inactive) and the cell number change is -6.4%.
For `CC(=O)c1cccc(NC(=O)COc2ccc(S(=O)(=O)N3CCCCC3)cc2)c1`, the “lipid storage change, negative = inhibition” value was 13.1% (inactive) and the cell number change was found to be 12.3%.
Consider `Cc1ccc(C(=O)Nc2ccccc2C(=O)NC(Cc2c[nH]c3ccccc23)C(=O)O)cc1` (centres undefined), for which the “lipid storage change, negative = inhibition” value is -2.03% (inactive) and the cell number change is 14.2%.
For `CC12CCC(c3c(C(=O)O)nn(-c4ccc(F)cc4)c31)C2(C)C` (centres undefined), the Potency is 16.4 µM (active) and the cell number change came out at -9.61%.
Take `O=C1CC(c2ccco2)CC(O)=C1C=Nc1ccccc1-c1ccccc1` (centres undefined): the “lipid storage change, negative = inhibition” value was 2.69% (inactive) and the cell number change is 5.01%.
As to `O=C(CSc1ccc(-c2ccccn2)nn1)NCc1ccccc1`, the “lipid storage change, negative = inhibition” value is 0.589% (inactive) and the cell number change is 3.17%.
Turning to `COCCC(=O)N1CCC(Oc2ccc(C(=O)NCc3cc(C)n(C)n3)cc2)CC1`, the “lipid storage change, negative = inhibition” value is -6.14% (inactive) and the cell number change was found to be -14.5%.
Take `CC(C)(C)Nc1c(-c2ccc(O)cc2)nc2ccc(Cl)cn12`: the “lipid storage change, negative = inhibition” value is -6.34% (inactive) and the cell number change was 20.8%.
`Fc1ccc(N/N=C(/c2ccccc2)c2ccccn2)cc1`: the “lipid storage change, negative = inhibition” value was 8.3% (inactive) and the cell number change is 9.54%.
On to `CCOc1cc(/C=C2\COc3ccccc3C2=O)ccc1OCC(=O)N(C)C`, for which the “lipid storage change, negative = inhibition” value is -22.5% (inactive) and the cell number change stood at -5.65%.
